Screening data from PubChem BioAssay.
NPC1 prom act: activators of NPC1 promoter | Huh7 NPC1 promoter luciferase reporter, 24 h | Potency, µM (titrated, usually from 9.22 µM), for inactives: at the top dose activation, usual class: activators | 320,000 tested, 2.4% active | AID 485313; note: % of control where 0% means no effect; nearly all actives have a fitted effect of over 60% in size
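Quantitative HTS used a cell-based reporter: Huh7 cells stably bearing the NPC1 promoter upstream of luciferase were treated with compounds for 24 h, and promoter activation was read as luminescence.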
ELG1 repair inh: ELG1-dependent DNA repair inhibition | HEK293T ELG1-luciferase reporter, luminescence, 16 h; DNA damage induced by 5-fluorouridine | Potency, µM (titrated, usually from 46.1 µM), for the others: at the highest dose activity change, negative = inhibition, hits mostly inhibitors | 330,000 tested, 2.3% active | AID 504467; note: % is set by controls: 0 for no effect and ±100 for the full control effect; nearly all actives have a fitted effect of over 55% in size
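HEK293T cells expressing luciferase-tagged ELG1 (2,000/well) received 5-Fluorouridine plus compound or DMSO for 16 hr at 37 °C. Luciferase was read by ONE-Glo luminescence after 30 min at room temperature.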
Rab9 prom act: activates the Rab9 promoter | 320,000 tested, 2.8% active | Potency, µM (highest dose often 9.22 µM), inactives show top-dose activation, negative = inhibition, hits mostly activators | Huh7 Rab9 promoter-luciferase reporter, luminescence, 24 h; note: % of control where 0% means no effect; nearly all actives have a fitted effect of over 60% in size
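Measured in stably transfected Huh7 cells bearing a Rab9 promoter–luciferase construct: 24 h compound treatment at 37 °C, followed by luminescence detection.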
FLuc modulator: inhibits or activates purified firefly luciferase, miR-21 counter-screen | purified FLuc, Km substrates, luminescence inhibition | Potency, µM (doses to about 57.5 µM), for the others: at the highest dose activity change, negative = inhibition, usual class: inhibitors | 360,000 tested, 6.9% active | P08659 | AID 588342;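 note: plate controls were vehicle for no effect and reference inhibitor for full effect; nearly all actives have a fitted effect of over 55% in size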
Target sequence (P08659 whole entry, looked up): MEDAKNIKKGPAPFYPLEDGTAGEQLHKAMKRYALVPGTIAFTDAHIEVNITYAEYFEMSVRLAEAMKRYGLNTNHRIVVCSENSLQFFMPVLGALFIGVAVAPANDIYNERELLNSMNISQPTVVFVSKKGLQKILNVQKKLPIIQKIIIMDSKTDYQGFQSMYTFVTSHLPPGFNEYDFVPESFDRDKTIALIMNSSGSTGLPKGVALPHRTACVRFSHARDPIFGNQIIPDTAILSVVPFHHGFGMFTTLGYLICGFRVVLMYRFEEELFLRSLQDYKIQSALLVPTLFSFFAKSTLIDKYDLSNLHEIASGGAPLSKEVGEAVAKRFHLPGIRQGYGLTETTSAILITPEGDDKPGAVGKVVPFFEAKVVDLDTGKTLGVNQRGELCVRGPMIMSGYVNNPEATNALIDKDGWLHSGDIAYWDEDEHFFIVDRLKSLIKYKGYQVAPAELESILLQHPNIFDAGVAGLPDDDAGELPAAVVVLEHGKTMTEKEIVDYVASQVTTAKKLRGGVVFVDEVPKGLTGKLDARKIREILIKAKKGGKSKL
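Biochemical qHTS of compounds, final roughly 60 µM downward over six points, against 10 nM purified firefly luciferase using Km concentrations of substrates (10 uM D-luciferin, 10 uM ATP) in Tris acetate pH 7.5 buffer; luminescence output.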
ELG1 genotoxic: induces genotoxicity in HEK293T cells with luciferase-tagged ELG1; HEK293T ELG1-luciferase reporter, luminescence, 16 h; Potency, µM (doses to about 46 µM), for inactives: at the top dose activity change, positive = activation, most hits filed as activators; 330,000 tested, 1.3% active; AID 504466; note: % of control where 0% means no effect; nearly all actives have a fitted effect of over 60% in size
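Screening used a luciferase reporter fused to human ELG1 in HEK293T cells. Luminescence was read on a CCD plate imager after 16 hr exposure and 30 min ONE-Glo incubation.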
SMN2 splice enh: enhancers of SMN2 splice variant expression | HEK293 SMN2-luciferase splicing reporter, luminescence, 30-36 h | Potency, µM (doses to about 46.1 µM), inactives show at the highest dose activity change, positive = activation, hits mostly activators | 210,000 tested, 2.8% active; note: % of control where 0% means no effect; nearly all actives have a fitted effect of over 55% in size
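HEK293 cells carry an SMN2 minigene-luciferase reporter in which exon 7 inclusion puts luciferase in frame. Cells were seeded at 2000 cells/well, attached for 10-12 hours, then exposed to compounds for 30-36 hours at 37C before ONE-Glo luminescence.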
Active calls of the source: *; u = inconclusive; x = no result shown. Most compounds without a hit are left out; they make up all but 9.2% or so of the library. Calls come from the whole dose curve; as a rule, active = well fitted curve in the direction sought with a large enough effect; inconclusive = small, poorly fitted or top-dose-only effect, or another doubt; inactive = no such curve, though single readings can be large; an effect the other way counts as inactive or inconclusive. Potency is the fitted concentration of half-maximal effect.

SMILES | NPC1 prom act | ELG1 repair inh | Rab9 prom act | FLuc modulator | ELG1 genotoxic | SMN2 splice enh
CCOc1ccc(-c2cn3c(n2)sc2cc(C(=O)NCCc4ccc(OC)c(OC)c4)ccc23)cc1 | x | x | x | u | x | -11%
O=C(COc1ccccc1)Nc1nc(-c2ccc(S(=O)(=O)N3CCOCC3)cc2)cs1 | -6% | u | 3% | 0% | -12% | -38%
CC(=O)c1c[nH]c(C(=O)Nc2ccc(N3CCCCCC3)cc2)c1 | -2% | u | 13% | x | 12% | x
O=C(c1ccc(Cl)cc1)N(Cc1ccccc1F)N1C(=O)CCCC1=O | 0% | 7% | u | 3% | -4% | -2%
CCOc1ccccc1C(=O)Nc1nn[nH]n1 | -5% | -8% | 11% | 2% | -6% | -2%
Cc1csc(NC(=O)c2ccc(Br)s2)n1 | 21% | u | 2% | 4.8µM* | u | x
CCCCN(c1ccccc1)c1ncnc2c1cnn2-c1cccc(C)c1 | x | x | x | -15% | x | x
COc1cccc([C@@H]2Oc3ccc(Br)cc3C(=O)[C@H]2OC(=O)NCc2ccco2)c1 | x | x | x | x | x | 17%
CCOCc1c(C(=O)Nc2cc(OCC)c(N3CCOCC3)cc2OCC)oc2ccccc12 | -7% | 13µM* | -5% | 0% | -9% | -59%
COc1ccc(-c2ccc(-c3noc(-c4ccco4)n3)c(OC)n2)cc1 | 25% | u | u | -14% | 17% | u
CC(CNC(=O)c1csc2c1CCCCC2)c1ccccc1 (stereo not given) | x | x | x | 15µM* | x | 11µM*
CC(=O)NCCc1nc2ccccc2n1Cc1cccc(C)c1 | -3% | 17% | -4% | -1% | 4% | x
Cc1ccc(-c2noc(-c3c(C)noc3C)n2)cc1 | -5% | 2% | 17% | -17% | 3% | x
Cc1csc(=NC(=O)c2ccccc2)n1C | 3.2µM* | u | 2.5µM* | 13µM* | 21µM* | 11µM*
CCn1c(C)cc(/C=C2/SC(=O)N(C(C)C(=O)OC)C2=O)c1C (stereo not given) | 3.2µM* | u | 4µM* | 6µM* | u | x
Cn1c(/C(C#N)=C(\O)c2cccc(F)c2)nc2ccccc21 | 30% | 21% | 12% | -5% | u | x
CCN(CC)C(=O)CSc1nc2ccc(NC(=O)CSc3nnc(COc4ccccc4C)n3C)cc2s1 | -4% | 8.2µM* | -1% | u | -5% | -9%
O=C(CCC1CCCCC1)Nc1ccccc1-c1ccccc1 | -3% | 11% | -1% | -2% | -5% | -12%
CN(C)c1ccc2c(c1)OC(N)=C(C#N)C2c1cccc(F)c1 (stereo not given) | -7% | -9% | -26% | -8% | u | -24%
C[C@H](NC(=O)N1CCn2c1nc1ccccc12)C(=O)NCc1ccc2c(c1)OCO2 | -1% | 0% | -5% | 2% | -2% | x
Cc1ccccc1NC(NC(=O)c1cccs1)C(Cl)(Cl)Cl (stereo not given) | 1% | -2% | 6% | 2% | 3% | -9%
COc1ccc2[nH]cc(C(O)CN3CCN(c4ccccc4)CC3)c2c1 (stereo not given) | 1% | -21% | 3% | -1% | -2% | x
CCc1ccc(N2C(=O)c3sc4nnc(-c5ccccc5)c(=O)n4c3C2=O)cc1 | -3% | -11% | -13% | 19µM* | 8% | 8%
O=C(CNC(=O)C1CCCCC1)Nc1ccc(Cl)cc1 | 15% | u | 3% | -5% | u | 11µM*
O=C(Nc1cccc(S(=O)(=O)N2CCCCCC2)c1)c1ccc(Cl)nc1 | x | 21µM* | x | x | -10% | x
SMILES | NPC1 prom act | ELG1 repair inh | Rab9 prom act | FLuc modulator | ELG1 genotoxic | SMN2 splice enh
Cc1cccc(NC(=O)CSc2nc3nc4c(cc3c(=O)n2-c2ccccc2)CCCC4)c1 | 1% | 15µM* | 2% | -2% | -3% | -2%
O=c1oc(CCCO)cc2ccc(/C=C/c3cccc([N+](=O)[O-])c3)cc12 | 4µM* | u | -6% | u | 4.1µM* | x
Cc1ccc(S/C=C\C(=O)c2ccccc2)cc1 | 10% | u | 11% | 0.13µM* | 18µM* | -3%
COc1cc2c(cc1OC)CN(C(=O)Nc1ccccc1Cl)CC2 | -4% | -6% | -2% | u | -4% | x
COC(=O)c1c(-c2cccnc2)csc1NC(=O)c1cc(C)on1 | 2µM* | u | 1.8µM* | 6µM* | u | 11µM*
COC(=O)CCn1nnc(-c2ccc(C)cc2)n1 | -2% | u | 3% | 17µM* | u | 19%
COc1ccccc1C(=O)Nc1ccc2c(c1)nc(CCNC(=O)c1ccccc1)n2C | -19% | u | 2% | 15µM* | -10% | x
Cc1ccccc1OCCn1cc(C=O)c2ccccc21 | 0% | -17% | 0% | 3% | 13% | x
CCOC(=O)c1sc(NC(C)=O)cc1C | 0% | 8% | -2% | -10% | -1% | 2%
O=C(NCc1ccccc1C(F)(F)F)c1cccc2c1C(=O)c1ccc(N3CCOCC3)cc1S2(=O)=O | x | 5.2µM* | x | x | 5% | x
O=C(CSc1nnc(-c2ccccc2)c(-c2ccccc2)n1)NCc1ccco1 | -5% | 23µM* | 0% | -4% | -4% | -3%
O=C(c1ccc2nc(N3CCOCC3)sc2c1)N1CCN(C(=O)c2ccco2)CC1 | -1% | -13% | 2% | 4% | 13% | -7%
Cc1c(NS(C)(=O)=O)cccc1-c1nc2ccccc2s1 | x | x | x | 8.5µM* | x | x
Brc1ccc(-c2nc(N/N=C/c3cccnc3)c3ccccc3n2)cc1 | 2.8µM* | u | 2.5µM* | 0.21µM* | u | 13µM*
CC1=C(C(=O)NCc2ccccc2)C(c2cccs2)NC(=S)N1 (stereo not given) | -8% | -7% | 1% | 1% | 3% | x
CC(=O)Nc1ccc(/C=N/NC(=O)c2cc3ccccc3nc2C)cc1 | -1% | u | -2% | -18% | 1% | 7%
COCCn1c(SCC(=O)c2c(-c3ccccc3)n(C)c3ccccc23)nnc1-c1ccncc1 | -1% | u | -10% | 1% | 0% | 16%
CN(C)c1ccc(/C=N/NC(=O)C(=O)/C=C2\NC3(CCCC3)Cc3ccccc32)cc1 | -1% | 12µM* | 11% | -9% | -3% | 6%
Cc1cc(C)cc(OCC(=O)Nc2cccc3cccnc23)c1 | x | x | x | -2% | x | -11%
